In PubChem BioAssay (EPA / NIEHS) one finds AC50 and outcome data, which are given here for 14 compounds.

The structures appear in SMILES notation. Activity calls are given as the source filed them. The calls were made as follows: active = hit-call score of the fitted dose curve at least 0.9, where 1 is the maximum; inactive = score below 0.9.

This experiment can be described thus: Tanguay_ZF_120hpf_MORT: Oregon State University Tanguay Lab 120 Hour Post-fertilization zebrafish Assay for Mortality (AID 2284399). Here is the method:
Tanguay_ZF_120hpf is a whole embryo, multiplexed endpoint assay using zebrafish larvae exposed for 120 hours post fertilization on a 96-well plate.Tanguay_ZF_120hpf_MORT is one of one assay component(s) measured or calculated from the Tanguay_ZF_120hpf assay. It is designed to make measurements of zebrafish development as detected with brightfield microscopy of developing zebrafish embryos.Data from the assay component Tanguay_ZF_120hpf_MORT was analyzed into 1 assay endpoints. This assay endpoint, Tanguay_ZF_120hpf_MORT, was analyzed in the positive analysis fitting direction relative to DMSO as the negative control and baseline of activity. Using a type of viability reporter, gain-of-signal activity can be used to understand changes in developmentals as they relate to the whole embryo. To generalize the intended target to other relatable targets, this assay endpoint is annotated to the zebrafish development intended target family, where the subfamily is embryonic mortality.
Zebrafish husbandry: Tropical 5D wild-type adult zebrafish were housed in at an approximate density of 1000 per 100 gallon tank at the Sinnhuber Aquatic Research Laboratory, Oregon State University, Corvallis, OR. Each tank was kept at standard laboratory conditions of 28C on a 14-h light/10-h dark photoperiod in fish water consisting of reverse osmosis water supplemented with a commercially available salt (Instant Ocean). Spawning funnels were placed into the tanks the night prior, and embryos were collected and staged. To increase bioavailability, the chorion was enzymatically removed using pronase (63.6mg/ml, >/= 3.5U/mg, Sigma-Aldrich: P5147) at 4 hours post fertilization (hpf) using a custom automated dechorionator.Chemical exposures: Six hpf dechorionated embryos were placed 1 embryo per well in a 96-well plate prefilled with 90 ul of EM using automated embryo placement systems (AEPS). Ten microliters of each row of dilution plate 2 was added to 2 exposure plates. The final DMSO concentration used was 0.64% (vol/vol). Thirty-two embryos were also exposed to 5uM trimethyltin chloride (positive control). Plates were sealed to prevent evaporation and foil covered to reduce light exposure and kept in a 28C incubator. Embryos were statically exposed until 120 hpf. At 24 hpf, embryos were assessed for photomotor response using a custom photomotor response analysis tool (PRAT) and for developmental toxicity endpoints (MO24: mortality at 24 hpf, DP: developmental progression, SM: spontaneous movement, and NC: notochord distortion). At 120 hpf, locomotor activity was measured using Viewpoint Zebralab and assessed for 13 endpoints. Zebrafish acquisition and analysis program (ZAAP), a custom program designed to inventory, acquire, and manage zebrafish data, was used to collect developmental endpoints as either present or absent (i.e., binary responses were recorded). If mortality occurred for an embryo (at either 24 or 120 hpf), the non-mortality endpoints were not measured.
In general, AC50 refers to the midpoint of the concentration-response curve, whichever way the signal moves. Consider `C=CC(=O)OCC(F)(F)C(F)F`, for which the AC50 was 64 µM (active). Consider `O=C(O)C(F)(F)OC(F)(F)C(F)(F)OC(F)(F)C(=O)O`, for which the outcome was inactive.

As for `OCC(F)(F)OC(F)(F)C(F)(F)OC(F)(F)CO`, the compound was called inactive. For `FC(F)(F)C(F)(C(F)(F)F)C(F)(F)C(F)(F)CC1CO1` (centres undefined), the compound was classed as inactive. For `NC(=O)C(F)(F)C(F)(F)F`, the result was inactive. For the compound `COC(=O)C(F)(F)C(F)(F)OC(F)(C(F)(F)F)C(F)(F)OC(F)=C(F)F` (centres undefined), the AC50 was 22.2 µM (active). With `O=S(=O)(F)C(F)(F)C(F)(F)C(F)(F)C(F)(F)C(F)(F)C(F)(F)C(F)(F)C(F)(F)F`, the outcome was inactive. Still for that read-out and setting: for `O=C(O)C(F)(F)OC(F)(F)C(F)(F)OC(F)(F)F` the value was “inactive”. On the same count and under the same terms, with `O=C(O)C=CC(F)(C(F)(F)F)C(F)(F)F` the entry was “inactive”.

`CC(O)C(F)(F)C(F)(F)F` (centres undefined): the compound was classed as inactive. On the same count and under the same terms, for `O=C(O)C(F)(F)C(F)(F)C(=O)O` the value was “inactive”. Same read-out and setting: for `OCC(F)(F)OC(F)(F)C(F)(F)OC(F)(F)C(F)(F)OC(F)(F)F` the value was “inactive”; for `O=C(O)C(F)(OC(F)(F)C(F)(F)C(F)(F)F)C(F)(F)F` (centres undefined), “inactive”. As to `OCC(F)(F)OC(F)(F)C(F)(F)OC(F)(F)C(F)(F)OC(F)(F)CO`, the AC50 is 57.6 µM (active).
